{
  "source": "ChEMBL document CHEMBL1201862",
  "about": "“PubChem BioAssay data set” (2004)",
  "note": "The whole screen tested about 220,000 compounds, of which about 10 (0.005%) were called active. The rule behind the calls is not given here. Many of the other results were omitted from the sample, so actives are more common in it than they were.",
  "data": [
    {"assay": "enhancers of HSV replication in host cells, fold increase, host cell viability (AID 1956)", "format": "functional", "values": [
      {"smiles": "N#C/C(=C/c1ccc(N2CCOCC2)o1)C(=O)NC1CCCCC1", "Conc @ Max Fold Incr": "25 µM (active)"}
    ]}
  ]
}
